The text below walks through data of the supplement of paper PMC9262897, “Low-cost anti-mycobacterial drug discovery using engineered E. coli” (Nature Communications, 2022).

Common to all, as to assay: growth (OD600 after 10 h); higher = more growth (less inhibition)
Assay [1] concerns E. coli TESEC Alr+ wild-type control. As to conditions: compound 0.1 mM; raw OD600 reference: median of DMSO wells 0.241, cell-free background 0.041. How it is done: (§1)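 TESEC Mtb Alr E. coli, or the Alr+ wild-type control, in 384-well plates with Prestwick library compounds at 0.1 mM and 1% DMSO, across arabinose induction levels of 1E3 to 1E7 nM. Growth is read as OD600 after 10 h at 37 °C in triplicate biological replicates.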

Assay [2] relates to E. coli TESEC Mtb Alr. As to conditions: compound 0.1 mM. As for the experimental part:
as §1

The test system of assay [3] is E. coli TESEC Mtb Asd. The settings on record: compound 0.1 mM. How it is done:
(§2)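 TESEC E. coli strains in which the native enzyme is deleted and replaced by arabinose-inducible Mtb Asd, DapB, CysH or TrpD, each grown in its selective medium. Strains were screened against the Prestwick library at 0.1 mM and 1% DMSO in 384-well format at low and high arabinose induction. Growth is read as OD600 after 10 h in triplicate.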

In assay [4] the test system is E. coli TESEC Mtb DapB. The settings on record: compound 0.1 mM. How it is done:
as §2

The subject of assay [5] is E. coli TESEC Alr+ wild-type control. The settings on record: compound 0.1 mM; raw OD600 reference: median of DMSO wells 0.49, cell-free background 0.052. As for the experimental part:
(§3)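 TESEC Mtb Alr E. coli (ΔaraC ΔtolC ΔentC Δalr ΔdadX, arabinose-inducible Mtb Alr) or the Alr+ wild-type control strain, grown in defined M9-fructose medium without D-alanine in 96-well plates with Prestwick library compounds at 0.1 mM and 1% DMSO. Low Alr induction is 0.1 µM arabinose and high induction is 10 mM arabinose.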

In assay [6] the test system is E. coli TESEC Mtb Alr. The settings on record: compound 0.1 mM. How it is done:
as §3
This is another data set of the same source.

Where [7] appears, read: arabinose 1000 nM, raw OD600 reference: median of DMSO wells 0.294, cell-free background 0.041.
The mark [8] stands for this setting: arabinose 10000 nM, raw OD600 reference: median of DMSO wells 0.264, cell-free background 0.041.
The mark [9] stands for this setting: arabinose 100000 nM, raw OD600 reference: median of DMSO wells 0.201, cell-free background 0.041.
Setting [10] is: arabinose 1000000 nM, raw OD600 reference: median of DMSO wells 0.193, cell-free background 0.041.
Setting [11] is: arabinose 10000000 nM, raw OD600 reference: median of DMSO wells 0.146, cell-free background 0.041.
Setting [12] is: arabinose induction (level): High, raw OD600 reference: median of DMSO wells 0.331, cell-free background 0.041.
[13] abbreviates: arabinose induction (level): Low, raw OD600 reference: median of DMSO wells 0.417, cell-free background 0.041.
Setting [14] is: arabinose induction (level): High, raw OD600 reference: median of DMSO wells […], cell-free background 0.041.
[15] abbreviates: arabinose induction (level): Low, raw OD600 reference: median of DMSO wells 0.227, cell-free background 0.041.
Where [16] appears, read: arabinose 100 nM, raw OD600 reference: median of DMSO wells 0.413, cell-free background 0.052.
Where [17] appears, read: arabinose 10000000 nM, raw OD600 reference: median of DMSO wells […], cell-free background 0.052.

Structures can show the parent of a compound that is named as a salt. ± gives the standard deviation of the averaged measurements.

For the molecule `COc1cc(N)c(Cl)cc1C(=O)NC1CCN(CCCOc2ccc(F)cc2)CC1OC` (centres undefined) [Cisapride], the growth was 0.2147 ± 0.0012 in assay [1]; 0.2892 ± 0.0012 in assay [2] (setting [7]); 0.2613 ± 0.0016 in assay [2] (setting [8]); 0.201 ± 0.03 in assay [2] (setting [9]); 0.155 ± 0.0047 in assay [2] (setting [10]); 0.148 ± 0.0037 in assay [2] (setting [11]). For the same molecule, the growth stood at 0.222 ± 0.017 in assay [3] (setting [12]); 0.357 ± 0.041 in assay [3] (setting [13]); 0.171 ± 0.003 in assay [4] (setting [14]); 0.186 ± 0.0052 in assay [4] (setting [15]); 0.552 ± 0.1 in assay [5]; 0.41 ± 0.011 in assay [6] (setting [16]). In assay [6] (setting [17]), this molecule registered a growth of 0.458 ± 0.038.

In the case of `CNCC[C@@H](Oc1ccccc1C)c1ccccc1` [Tomoxetine hydrochloride], the growth in assay [1] is 0.216 ± 0.0098; in assay [2] (setting [7]) it was 0.254 ± 0.0027; in assay [2] (setting [8]), 0.272 ± 0.0044; in assay [2] (setting [9]), 0.211 ± 0.019; in assay [2] (setting [10]), 0.139 ± 0.0019; in assay [2] (setting [11]), 0.173 ± 0.0034. The growth in assay [3] (setting [12]) turned out to be 0.205 ± 0.024; in assay [3] (setting [13]), 0.294 ± 0.021; in assay [4] (setting [14]), 0.18 ± 0.0036; in assay [4] (setting [15]), 0.263 ± 0.047; in assay [5], 0.441 ± 0.016; in assay [6] (setting [16]), 0.407 ± 0.0067. In assay [6] (setting [17]), this molecule displayed a growth of 0.326 ± 0.018.

With `CN[C@@H]1[C@H](O[C@H]2[C@H](O[C@H]3[C@H](O)[C@@H](O)[C@H](N=C(N)N)[C@@H](O)[C@@H]3N=C(N)N)O[C@@H](C)[C@]2(O)C=O)O[C@@H](CO)[C@H](O)[C@H]1O` [Streptomycin sulfate], the growth in assay [1] is 0.04117 ± 5.8e-05; in assay [2] (setting [7]), 0.04617 ± 0.00029; in assay [2] (setting [8]) it was 0.0396 ± 0.00055; in assay [2] (setting [9]) it was 0.04577 ± 0.00042; in assay [2] (setting [10]) it was 0.03957 ± 0.00025; in assay [2] (setting [11]), 0.0731 ± 0.0022. Besides, the growth was 0.0611 ± 0.0021 in assay [3] (setting [12]); 0.0528 ± 0.00084 in assay [3] (setting [13]); 0.108 ± 0.048 in assay [4] (setting [14]); 0.0695 ± 0.0084 in assay [4] (setting [15]); 0.0543 ± 0.00036 in assay [5]; 0.0665 ± 0.0098 in assay [6] (setting [16]). The same molecule gave a growth in assay [6] (setting [17]) of 0.05093 ± 0.00012.

Take `CNS(=O)(=O)Cc1ccc2[nH]cc(CCN(C)C)c2c1` [Sumatriptan succinate]: the growth in assay [1] worked out at 0.226 ± 0.0042; in assay [2] (setting [7]), 0.298 ± 0.019; in assay [2] (setting [8]), 0.258 ± 0.0057; in assay [2] (setting [9]) it was 0.2 ± 0.024; in assay [2] (setting [10]) it was 0.193 ± 0.0067; in assay [2] (setting [11]), 0.137 ± 0.0028. Also, the growth in assay [3] (setting [12]) worked out at 0.372 ± 0.026; in assay [3] (setting [13]), 0.503 ± 0.03; in assay [4] (setting [14]), 0.206 ± 0.018; in assay [4] (setting [15]), 0.221 ± 0.028; in assay [5] it was 0.441 ± 0.017; in assay [6] (setting [16]), 0.417 ± 0.0056. The molecule also gave a growth in assay [6] (setting [17]) of 0.353 ± 0.0071.

For the molecule `CCOC(=O)C1=C(C)NC(C)=C(C(=O)OC)C1c1cccc([N+](=O)[O-])c1` (centres undefined) [Nitrendipine], the growth in assay [1] came to 0.173 ± 0.013; in assay [2] (setting [7]), 0.224 ± 0.01; in assay [2] (setting [8]) it was 0.0536 ± 0.0045; in assay [2] (setting [9]) it was 0.165 ± 0.0036; in assay [2] (setting [10]), 0.0556 ± 0.00083; in assay [2] (setting [11]), 0.15 ± 0.0073. Moreover, the growth was 0.246 ± 0.036 in assay [3] (setting [12]); 0.4531 ± 0.0035 in assay [3] (setting [13]); 0.217 ± 0.016 in assay [4] (setting [14]); 0.215 ± 0.0092 in assay [4] (setting [15]); 0.557 ± 0.015 in assay [5]; 0.412 ± 0.017 in assay [6] (setting [16]). In assay [6] (setting [17]), this molecule returned a growth of 0.221 ± 0.13.

Take `CN(C)CCOC1=Cc2ccccc2Sc2ccc(Cl)cc21` [Zotepine]: the growth stood at 0.179 ± 0.011 in assay [1]; 0.186 ± 0.0076 in assay [2] (setting [7]); 0.177 ± 0.0016 in assay [2] (setting [8]); 0.215 ± 0.0073 in assay [2] (setting [9]); 0.0636 ± 0.0007 in assay [2] (setting [10]); 0.0782 ± 0.003 in assay [2] (setting [11]). In addition, the growth stood at 0.168 ± 0.0075 in assay [3] (setting [12]); 0.127 ± 0.018 in assay [3] (setting [13]); 0.171 ± 0.019 in assay [4] (setting [14]); 0.1696 ± 0.0015 in assay [4] (setting [15]); 0.0664 ± 0.019 in assay [5]; 0.41 ± 0.0042 in assay [6] (setting [16]). In addition, the growth in assay [6] (setting [17]) turned out to be 0.0544 ± 0.0015.

For `COc1cc(C)c(/C=C/C(C)=C/C=C/C(C)=C/C(=O)O)c(C)c1C` [Acitretin], the growth in assay [1] was 0.227 ± 0.0077; in assay [2] (setting [7]), 0.276 ± 0.0084; in assay [2] (setting [8]), 0.127 ± 0.0023; in assay [2] (setting [9]), 0.228 ± 0.03; in assay [2] (setting [10]) it was 0.06247 ± 0.00031; in assay [2] (setting [11]) it was 0.162 ± 0.0072. Also, the growth in assay [3] (setting [12]) amounted to 0.137 ± 0.015; in assay [3] (setting [13]), 0.145 ± 0.0072; in assay [4] (setting [14]), 0.153 ± 0.0019; in assay [4] (setting [15]) it was 0.1772 ± 0.00061; in assay [5], 0.34 ± 0.0082; in assay [6] (setting [16]), 0.369 ± 0.0094. This molecule also came in with a growth in assay [6] (setting [17]) of 0.199 ± 0.02.

On to `CC[C@H]1OC(=O)[C@H](C)[C@@H](O[C@H]2C[C@@](C)(OC)[C@@H](O)[C@H](C)O2)[C@H](C)[C@@H](O[C@@H]2O[C@H](C)C[C@H](N(C)C)[C@H]2O)[C@](C)(O)C[C@@H](C)[C@@H]2N[C@@H](COCCOC)O[C@H]([C@H]2C)[C@]1(C)O` [Dirithromycin], for which the growth in assay [1] stood at 0.0424 ± 0.0002; in assay [2] (setting [7]) it was 0.04193 ± 0.00015; in assay [2] (setting [8]), 0.03907 ± 0.00012; in assay [2] (setting [9]), 0.044 ± 0.00057; in assay [2] (setting [10]), 0.0396 ± 0.0001; in assay [2] (setting [11]), 0.0428 ± 0.0002. Besides, the growth in assay [3] (setting [12]) was determined as 0.057 ± 0.0029; in assay [3] (setting [13]) it was 0.054 ± 0.0053; in assay [4] (setting [14]), 0.0519 ± 0.0012; in assay [4] (setting [15]), 0.052 ± 0.00061; in assay [5], 0.0524 ± 0.00093; in assay [6] (setting [16]), 0.0635 ± 0.0042. The same molecule had a growth in assay [6] (setting [17]) of 0.0507 ± 0.00036.
